In PubChem BioAssay AID1159580 (chemical genetic matrix, 2015):
About 2,000 (36%) of roughly 5,500 compounds were called active. Not shown: some 18% with an inconclusive outcome. Cut-off read from the data, not from the text of the source: active = normalized growth mostly below about 0.91 (no sharp cut-off); inconclusive = no clear call, values can overlap the other calls; inactive = mostly above about 0.92. Some of the results follow.

Assay: chemical genetic growth profiling, strain panel (AID 1159580);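 note: tested at 20 µM; growth read once vehicle control cultures reached saturation at 30 °C; 1 = growth at the plate median or of vehicle wells; lower values mean less growth of the strain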
Details: S. cerevisiae deletion strains, growth OD

Measured: normalized growth

NCCCCCCCCCCN
inactive: locus YAL040C, strain CLN3, stronger effect = lower value 1.01 | locus YCL061C, strain MRC1 (second series), stronger effect = lower value 1.01 | locus YDR150W, strain NUM1, stronger effect = lower value 1.01 | locus YDR363W, strain ESC2, stronger effect = lower value 1.03 | locus YER002W, strain NOP16, stronger effect = lower value 1.01 | locus YNL175C, strain NOP13, stronger effect = lower value 1.01 | locus YNL197C, strain WHI3, stronger effect = lower value 1 | locus YNL224C, strain SQS1, stronger effect = lower value 1 | locus YOR083W, strain WHI5 (second series), stronger effect = lower value 1.02 | locus YPL241C, strain CIN2, stronger effect = lower value 1.01

C/C(=N/OC(=O)Nc1ccc(Cl)cc1)c1ccc2c(c1)CCO2
active: locus YHR030C, strain SLT2, stronger effect = lower value 0.607 | locus YLR113W, strain HOG1, stronger effect = lower value 0.755 | locus YPL256C, strain CLN2, stronger effect = lower value 0.853
inactive: locus YAR019C, strain CDC15, stronger effect = lower value 0.946 | locus YBL105C, strain PKC1, stronger effect = lower value 0.95 | locus YBR135W, strain CKS1, stronger effect = lower value 0.954 | locus YBR136W, strain MEC1, stronger effect = lower value 0.95 | locus YBR160W, strain CDC28, stronger effect = lower value 0.943 | locus YDL017W, strain CDC7, stronger effect = lower value 0.947 | locus YDL028C, strain MPS1, stronger effect = lower value 0.955 | locus YDL101C, strain DUN1, stronger effect = lower value 0.948 | locus YDL108W, strain KIN28, stronger effect = lower value 0.966 | locus YDL132W, strain cdc53, stronger effect = lower value 0.935 | locus YDL214C, strain PRR2, stronger effect = lower value 0.868 | locus YDR052C, strain DBF4, stronger effect = lower value 0.957 | locus YDR054C, strain cdc34, stronger effect = lower value 0.93 | locus YDR226W, strain ADK1, stronger effect = lower value 0.949 | locus YDR477W, strain SNF1, stronger effect = lower value 0.853 | locus YER123W, strain YCK3, stronger effect = lower value 0.858 | locus YER133W, strain GLC7, stronger effect = lower value 0.837 | locus YFL009W, strain cdc4, stronger effect = lower value 0.949 | locus YFL029C, strain CAK1, stronger effect = lower value 0.939 | locus YFR003C, strain YPI1, stronger effect = lower value 0.959 | locus YFR019W, strain FAB1, stronger effect = lower value 0.93 | locus YFR028C, strain CDC14, stronger effect = lower value 0.953 | locus YGR040W, strain KSS1, stronger effect = lower value 0.835 | locus YGR052W, strain FMP48, stronger effect = lower value 0.908 | locus YGR092W, strain DBF2, stronger effect = lower value 0.599 | locus YHR079C, strain IRE1, stronger effect = lower value 0.775 | locus YHR082C, strain KSP1, stronger effect = lower value 0.838 | locus YHR205W, strain SCH9, stronger effect = lower value 0.756 | locus YIL147C, strain SLN1, stronger effect = lower value 0.949 | locus YJL095W, strain BCK1, stronger effect = lower value 0.69 | locus YJL128C, strain PBS2, stronger effect = lower value 0.951 | locus YJL157C, strain FAR1, stronger effect = lower value 0.852 | locus YJR016C, strain ILV3, stronger effect = lower value 0.938 | locus YJR066W, strain TOR1 (second series), stronger effect = lower value 0.745 | locus YJR066W, strain TOR1, stronger effect = lower value 0.727 | locus YKL048C, strain ELM1, stronger effect = lower value 0.966 | locus YKL067W, strain YNK1, stronger effect = lower value 0.891 | locus YKL101W, strain HSL1, stronger effect = lower value 0.92 | locus YKL193C, strain SDS22, stronger effect = lower value 0.941 | locus YKL203C, strain TOR2, stronger effect = lower value 0.85 | locus YLR133W, strain CKI1, stronger effect = lower value 0.884 | locus YLR403W, strain SFP1, stronger effect = lower value 0.777 | locus YML070W, strain DAK1, stronger effect = lower value 0.874 | locus YMR001C, strain CDC5, stronger effect = lower value 0.946 | locus YMR205C, strain PFK2 (second series), stronger effect = lower value 0.908 | locus YMR277W, strain FCP1, stronger effect = lower value 0.949 | locus YNL006W, strain LST8, stronger effect = lower value 0.97 | locus YNL020C, strain ARK1, stronger effect = lower value 0.873 | locus YNL161W, strain CBK1, stronger effect = lower value 0.951 | locus YNL183C, strain NPR1, stronger effect = lower value 0.775 | locus YNL207W, strain RIO2, stronger effect = lower value 0.936 | locus YNL222W, strain SSU72, stronger effect = lower value 0.954 | locus YNL307C, strain MCK1 (second series), stronger effect = lower value 0.832 | locus YOL078W, strain AVO1, stronger effect = lower value 0.951 | locus YOL136C, strain PFK27, stronger effect = lower value 0.864 | locus YOR061W, strain CKA2, stronger effect = lower value 0.873 | locus YOR119C, strain RIO1, stronger effect = lower value 0.894 | locus YOR231W, strain MKK1, stronger effect = lower value 0.808 | locus YOR329C, strain SCD5, stronger effect = lower value 0.956 | locus YPL031C, strain PHO85, stronger effect = lower value 0.806 | locus YPL153C, strain RAD53, stronger effect = lower value 0.846 | locus YPL204W, strain HRR25, stronger effect = lower value 0.803 | locus YPL209C, strain IPL1, stronger effect = lower value 0.956 | locus YPR025C, strain CCL1, stronger effect = lower value 0.955 | locus YPR106W, strain ISR1, stronger effect = lower value 0.959 | locus YPR111W, strain DBF20, stronger effect = lower value 0.96 | strain NNK1, stronger effect = lower value 0.951 | strain TSCII, stronger effect = lower value 0.938
